GSIS activator = GLuc luminescence reporter in INS-1E cells, primary screen for activators of glucose-dependent secretion of insulin; INS-1E GLuc reporter insulin secretion, 2-3 h; activation, % at 16.6 µM; 370,000 tested, 0.61% active;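 active means lowest replicate activation of at least 40%, so every replicate reaches that level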;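 further: 0% = median of neutral control wells and 100% = median of IBMX positive control wells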
AF4-AF9 inh = inhibitors of AF4 peptide binding to AF9, primary screen, biochemical, AlphaScreen, biotin-AF4 peptide, FLAG-AF9, single point | AID 651704, 2012 | 350,000 tested, 0.47% active | inhibition, % at 10 µM | Protein AF-9 (Homo sapiens), P42568;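 active means every replicate reaching a set inhibition limit, whatever the replicate mean, cut at about 25% in these data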;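 further: 0% = plate neutral control median and 100% = total signal loss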
Target sequence (P42568 whole entry, looked up): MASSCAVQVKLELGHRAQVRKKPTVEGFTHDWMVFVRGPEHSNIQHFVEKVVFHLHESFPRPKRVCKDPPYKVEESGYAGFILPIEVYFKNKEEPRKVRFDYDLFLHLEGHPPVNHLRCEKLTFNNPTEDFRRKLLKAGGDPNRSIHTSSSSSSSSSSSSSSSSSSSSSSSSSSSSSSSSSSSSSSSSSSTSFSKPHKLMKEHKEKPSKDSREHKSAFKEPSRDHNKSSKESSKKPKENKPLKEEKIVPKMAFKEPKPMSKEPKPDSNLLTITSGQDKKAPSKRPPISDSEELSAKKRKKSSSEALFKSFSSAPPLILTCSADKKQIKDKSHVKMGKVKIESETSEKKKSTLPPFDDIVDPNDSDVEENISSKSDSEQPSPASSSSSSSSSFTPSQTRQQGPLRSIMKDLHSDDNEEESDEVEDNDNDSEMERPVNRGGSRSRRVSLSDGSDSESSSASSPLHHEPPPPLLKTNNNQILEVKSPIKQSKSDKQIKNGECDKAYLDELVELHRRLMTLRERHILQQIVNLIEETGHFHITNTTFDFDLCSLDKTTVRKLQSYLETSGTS
PGC1a acetyl inh = inhibitors of PGC1a acetylation signal, primary screen, cell-based, U2OS, AlphaScreen, inhibitor mode. inhibition, % at 15.6 µM. 350,000 tested, 0.17% active. AlphaScreen anti-acetyl-lysine; with virally co-expressed GCN5 acetyltransferase;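 active means every replicate shows inhibition of at least 40%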;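 further: 0% = neutral control wells and 100% = positive control wells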
NSD2 HMT inh = NSD2 histone methyltransferase inhibitors, primary screen, biochemical, AlphaScreen, single concentration, set 2; NSD2 peptide methylation, 120 min; inhibition, % at 12.5 µM; 310,000 tested, 0.54% active; AID 743445, 2014; in the data active means inhibition above about 50%
HIV Env fusion = inhibitors of HIV-1 Env-driven cell-cell fusion, primary screen, HeLa-JRFL effector, CEM21 target cells, luciferase | inhibition, % at 12.3 µM | 360,000 tested, 1.1% active;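 active means mean replicate inhibition score of at least 50 and every replicate individually at or above 50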;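 further: 0% = plate neutral controls and 100% = maraviroc near 300 nM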
An asterisk follows results filed as active; [ ] = remark or other dose. Sampled rows, rich in hits. Any-hit rate of the full collection: about 2.1%.

`Cc1noc(C)c1S(=O)(=O)Nc1ccc2c(c1)C(=O)N([C@@H](C)CO)C[C@H](C)[C@@H](CN(C)C(=O)Nc1ccc(C(F)(F)F)cc1)OCCCC[C@H](C)O2` gave GSIS activator 5.8, AF4-AF9 inh -2.0, PGC1a acetyl inh 10.6 and HIV Env fusion 57.2*[16.7 µM].
COc1ccc(-c2cc(C)no2)cc1S(=O)(=O)NCC(C)c1ccccc1 (stereo not given) was read as GSIS activator -7.2, AF4-AF9 inh -6.7, PGC1a acetyl inh -2.6, NSD2 HMT inh 3.0 and HIV Env fusion 55.9*.
Cc1noc(C)c1S(=O)(=O)N(C)C[C@H]1OCCCC[C@H](C)Oc2ccc(NC(=O)Nc3ccc4c(c3)OCO4)cc2C(=O)N([C@H](C)CO)C[C@@H]1C was read as GSIS activator -3.4, PGC1a acetyl inh -11.6 and HIV Env fusion 56.9*[16.7 µM].
Cc1cc(Cl)ccc1OCCCC(=O)Nc1cc(S(=O)(=O)N2CCOCC2)ccc1N1CCOCC1 was read as GSIS activator -5.2, AF4-AF9 inh -1.5, PGC1a acetyl inh -4.0, NSD2 HMT inh -3.7 and HIV Env fusion 113.7*.
`C#CCn1c(S(=O)(=O)Cc2ccc(F)cc2)nc(-c2ccccc2)c1-c1ccccc1` gave GSIS activator -25.5, PGC1a acetyl inh -35.3, NSD2 HMT inh -1.0 and HIV Env fusion 66.2*.
COc1ccc(C(C(=O)NC(C)(C)C)N(C(=O)CNC(=O)c2cccs2)c2ccc(C(C)C)cc2)cc1OC (stereo not given) was read as GSIS activator -7.5, AF4-AF9 inh 3.6, PGC1a acetyl inh -2.8 and NSD2 HMT inh -2.2.
`COC(=O)[C@H](C)NC(=O)Nc1ccc(S(N)(=O)=O)cc1` gave PGC1a acetyl inh 4.4 and NSD2 HMT inh 3.9.
For O=C(NC1CCCCCC1)C1CCCN(c2ncccn2)C1 (stereo not given) the results were GSIS activator 64.8*, AF4-AF9 inh 4.6, PGC1a acetyl inh 6.7, NSD2 HMT inh 2.1 and HIV Env fusion -21.5.
For C[C@@H]1CN([C@H](C)CO)C(=O)c2cc(NC(=O)Nc3cccc4ccccc34)ccc2O[C@@H](C)CCCCO[C@@H]1CN(C)C(=O)c1ccccc1 the results were GSIS activator 1.9, AF4-AF9 inh -4.4, PGC1a acetyl inh -18.0 and HIV Env fusion -2.7[16.7 µM].
For COc1cc(N=Nc2ccccc2C(=O)O)ccc1O the results were GSIS activator -17.9, AF4-AF9 inh 4.0, NSD2 HMT inh 3.3 and HIV Env fusion 6.6.
Screening COc1cc(N=Nc2ccc3ccccc3c2)ccc1O returned GSIS activator -9.7, AF4-AF9 inh 29.5*, NSD2 HMT inh 30.2 and HIV Env fusion -183.1.
For c1cncc(-c2noc(C34CC5CC(CC(C5)C3)C4)n2)c1 the results were PGC1a acetyl inh -14.9, NSD2 HMT inh -8.7 and HIV Env fusion -40.9.
For CCCCc1c(-c2ccccc2F)ncn1CCc1ccccc1OC the results were GSIS activator 63.6*, AF4-AF9 inh 6.6 and HIV Env fusion 65.0*.
For Cc1csc(-c2nc3ccccc3n2C(C(=O)NC(C)(C)C)c2ccccc2)c1 (stereo not given) the results were GSIS activator -27.7 and HIV Env fusion 56.9*.
`COc1ccc(-c2nc(N3CCN(C)CC3)sc2-c2ccc(OC)cc2)cc1` gave GSIS activator -18.6, AF4-AF9 inh 33.6*, PGC1a acetyl inh -2.7, NSD2 HMT inh 8.1 and HIV Env fusion 6.8.
Screening CO[C@@H]1CN(C)C(=O)c2ccc(NS(=O)(=O)c3cn(C)cn3)cc2OC[C@H](C)N(Cc2cccc(F)c2)C[C@H]1C returned GSIS activator -15.9, AF4-AF9 inh -0.7 and PGC1a acetyl inh -2.1.
C#CCOCCOCCOCCNc1nc(N2CCN(C(=O)[C@H](CCCN=C(N)N)n3cc(C(N)[C@@H](C)CC)nn3)CC2)nc(N2CCN(C(=O)[C@H](CCC(=O)O)n3cc([C@@H](N)CCCCN)nn3)CC2)n1 (stereo not given in full) was read as GSIS activator 7.4, AF4-AF9 inh 15.7 and HIV Env fusion -15.0.
For O=C(COC(=O)Cc1c[nH]c2ccccc12)Nc1cccc2ccccc12 the results were GSIS activator 16.7, NSD2 HMT inh 1.9 and HIV Env fusion 5.6.
Screening C[C@@H]1CN([C@@H](C)CO)C(=O)c2cc(NC(=O)Nc3ccc4c(c3)OCO4)ccc2O[C@H]1CN(C)S(=O)(=O)c1ccc(Cl)cc1 returned GSIS activator 23.0, AF4-AF9 inh 7.9, PGC1a acetyl inh 5.5 and HIV Env fusion -1.7[16.7 µM].

Screening data: PubChem BioAssay, Broad Institute
